Measured values as given in ChEMBL document CHEMBL2218924, “A broad activity screen in support of a chemogenomic map for kinase signalling research and drug discovery” (Biochem J, 2013).

Tests used:
[1] = biological target: T1, Testis-specific serine/threonine-protein kinase 1 (Homo sapiens) (UniProt Q9BXA7); settings: at 1 µM
T1 sequence (whole entry): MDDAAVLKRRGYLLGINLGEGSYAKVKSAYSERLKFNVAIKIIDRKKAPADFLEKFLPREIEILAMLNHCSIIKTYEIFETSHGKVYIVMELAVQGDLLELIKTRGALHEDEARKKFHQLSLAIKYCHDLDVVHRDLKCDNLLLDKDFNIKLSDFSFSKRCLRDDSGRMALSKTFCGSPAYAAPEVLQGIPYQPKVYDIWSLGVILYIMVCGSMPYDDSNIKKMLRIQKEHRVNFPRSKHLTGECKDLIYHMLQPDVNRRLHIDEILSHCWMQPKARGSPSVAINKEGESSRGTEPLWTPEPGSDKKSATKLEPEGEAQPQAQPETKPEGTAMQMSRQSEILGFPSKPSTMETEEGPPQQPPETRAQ

[2] = biological target: T1, Testis-specific serine/threonine-protein kinase 1 (Homo sapiens); settings: at 10 µM
[3] = biological target: Angiopoietin-1 receptor (Homo sapiens) (UniProt Q02763); settings: at 1 µM
Angiopoietin-1 receptor (Homo sapiens), sequence (Q02763 whole entry): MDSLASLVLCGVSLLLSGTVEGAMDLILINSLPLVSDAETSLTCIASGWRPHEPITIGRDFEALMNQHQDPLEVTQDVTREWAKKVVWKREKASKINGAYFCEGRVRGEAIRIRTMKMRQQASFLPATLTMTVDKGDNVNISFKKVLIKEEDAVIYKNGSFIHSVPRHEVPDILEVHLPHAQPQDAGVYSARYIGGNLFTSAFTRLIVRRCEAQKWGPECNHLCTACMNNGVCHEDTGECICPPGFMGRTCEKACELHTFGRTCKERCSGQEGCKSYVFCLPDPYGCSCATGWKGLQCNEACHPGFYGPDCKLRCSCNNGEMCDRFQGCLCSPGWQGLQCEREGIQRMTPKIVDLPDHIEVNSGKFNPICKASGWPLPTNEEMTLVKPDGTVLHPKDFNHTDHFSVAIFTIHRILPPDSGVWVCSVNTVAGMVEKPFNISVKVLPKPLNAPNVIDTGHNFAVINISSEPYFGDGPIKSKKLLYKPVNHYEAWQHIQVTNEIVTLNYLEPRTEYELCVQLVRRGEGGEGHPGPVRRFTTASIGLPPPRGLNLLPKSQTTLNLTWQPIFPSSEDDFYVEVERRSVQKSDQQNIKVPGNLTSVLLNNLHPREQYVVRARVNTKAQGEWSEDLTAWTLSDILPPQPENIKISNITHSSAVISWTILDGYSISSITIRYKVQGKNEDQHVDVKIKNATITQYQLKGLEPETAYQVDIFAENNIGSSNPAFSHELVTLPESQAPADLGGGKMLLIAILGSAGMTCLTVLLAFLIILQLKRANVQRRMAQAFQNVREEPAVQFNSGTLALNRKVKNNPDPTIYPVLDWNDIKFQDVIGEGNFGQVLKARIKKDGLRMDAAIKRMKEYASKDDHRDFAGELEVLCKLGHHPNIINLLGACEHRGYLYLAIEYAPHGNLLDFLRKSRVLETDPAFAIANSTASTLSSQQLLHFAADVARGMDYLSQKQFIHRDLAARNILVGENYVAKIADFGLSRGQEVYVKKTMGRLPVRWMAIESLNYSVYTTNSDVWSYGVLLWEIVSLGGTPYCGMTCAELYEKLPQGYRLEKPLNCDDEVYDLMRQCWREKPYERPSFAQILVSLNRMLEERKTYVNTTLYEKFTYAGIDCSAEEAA

[4] = biological target: Angiopoietin-1 receptor (Homo sapiens) (UniProt Q02763); settings: at 10 µM
[5] = biological target: BDNF/NT-3 growth factors receptor (Homo sapiens) (UniProt Q16620); settings: at 1 µM
BDNF/NT-3 growth factors receptor (Homo sapiens), sequence (Q16620 32-822 limits assumed): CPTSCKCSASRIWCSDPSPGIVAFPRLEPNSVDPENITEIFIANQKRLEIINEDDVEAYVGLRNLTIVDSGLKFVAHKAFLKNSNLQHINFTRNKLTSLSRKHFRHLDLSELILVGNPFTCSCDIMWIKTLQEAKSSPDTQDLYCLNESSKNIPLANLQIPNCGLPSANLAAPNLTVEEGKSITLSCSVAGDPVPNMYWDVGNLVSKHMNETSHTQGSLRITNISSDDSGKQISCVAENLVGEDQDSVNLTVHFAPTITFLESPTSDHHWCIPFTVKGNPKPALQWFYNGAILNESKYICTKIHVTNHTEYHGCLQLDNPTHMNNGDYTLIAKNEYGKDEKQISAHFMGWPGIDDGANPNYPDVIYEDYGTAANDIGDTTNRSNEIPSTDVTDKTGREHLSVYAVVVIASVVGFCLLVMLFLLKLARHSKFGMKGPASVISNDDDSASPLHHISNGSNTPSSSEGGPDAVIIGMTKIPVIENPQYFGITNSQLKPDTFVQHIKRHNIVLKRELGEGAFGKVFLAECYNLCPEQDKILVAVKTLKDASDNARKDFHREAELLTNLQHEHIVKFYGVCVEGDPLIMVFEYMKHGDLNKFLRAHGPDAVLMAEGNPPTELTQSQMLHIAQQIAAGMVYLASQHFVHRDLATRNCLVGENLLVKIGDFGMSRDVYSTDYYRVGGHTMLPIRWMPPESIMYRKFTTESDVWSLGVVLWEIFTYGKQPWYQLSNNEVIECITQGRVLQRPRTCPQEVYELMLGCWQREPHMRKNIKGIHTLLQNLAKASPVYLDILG

[6] = biological target: BDNF/NT-3 growth factors receptor (Homo sapiens) (UniProt Q16620); settings: at 10 µM
[7] = biological target: T2, Tyrosine-protein kinase TXK (Homo sapiens) (UniProt P42681); settings: at 10 µM
T2 sequence (whole entry): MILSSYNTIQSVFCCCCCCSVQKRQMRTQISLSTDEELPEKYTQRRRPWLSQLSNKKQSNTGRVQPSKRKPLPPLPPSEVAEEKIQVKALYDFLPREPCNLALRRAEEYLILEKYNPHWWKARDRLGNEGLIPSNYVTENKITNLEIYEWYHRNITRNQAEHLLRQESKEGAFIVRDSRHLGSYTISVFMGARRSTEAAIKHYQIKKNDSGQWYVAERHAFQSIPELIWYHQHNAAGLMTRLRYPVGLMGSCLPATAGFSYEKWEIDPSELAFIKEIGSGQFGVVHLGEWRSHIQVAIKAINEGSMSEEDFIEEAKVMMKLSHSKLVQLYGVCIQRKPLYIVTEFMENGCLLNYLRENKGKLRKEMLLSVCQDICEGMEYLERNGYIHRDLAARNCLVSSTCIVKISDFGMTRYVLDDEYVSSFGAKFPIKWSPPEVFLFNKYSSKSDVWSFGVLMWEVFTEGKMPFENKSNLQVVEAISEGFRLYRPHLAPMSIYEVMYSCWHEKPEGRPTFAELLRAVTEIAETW

[8] = biological target: T3, Serine/threonine-protein kinase ULK3 (Homo sapiens) (UniProt Q6PHR2); settings: at 1 µM
T3 sequence (whole entry): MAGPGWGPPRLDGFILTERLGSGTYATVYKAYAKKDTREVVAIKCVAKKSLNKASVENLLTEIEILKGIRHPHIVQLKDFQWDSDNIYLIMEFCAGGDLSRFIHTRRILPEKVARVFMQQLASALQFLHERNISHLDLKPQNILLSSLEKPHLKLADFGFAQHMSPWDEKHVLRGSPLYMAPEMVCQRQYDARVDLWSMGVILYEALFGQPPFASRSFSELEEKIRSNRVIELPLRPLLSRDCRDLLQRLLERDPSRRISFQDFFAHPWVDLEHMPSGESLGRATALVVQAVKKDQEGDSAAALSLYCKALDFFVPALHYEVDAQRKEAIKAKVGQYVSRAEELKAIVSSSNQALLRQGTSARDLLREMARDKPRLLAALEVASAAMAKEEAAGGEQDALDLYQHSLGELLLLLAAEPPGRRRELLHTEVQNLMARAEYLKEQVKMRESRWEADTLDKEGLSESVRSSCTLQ

[9] = biological target: T3, Serine/threonine-protein kinase ULK3 (Homo sapiens); settings: at 10 µM
[10] = biological target: Serine/threonine-protein kinase VRK2 (Homo sapiens) (UniProt Q86Y07); settings: at 10 µM
[11] = biological target: Serine/threonine-protein kinase WNK2 (Homo sapiens) (UniProt Q9Y3S1); settings: at 1 µM;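 further: residual WNK2 kinase activity expressed as percent of uninhibited control, assayed in MOPS buffer at pH 7.0 containing EDTA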
Serine/threonine-protein kinase WNK2 (Homo sapiens), sequence (Q9Y3S1 whole entry): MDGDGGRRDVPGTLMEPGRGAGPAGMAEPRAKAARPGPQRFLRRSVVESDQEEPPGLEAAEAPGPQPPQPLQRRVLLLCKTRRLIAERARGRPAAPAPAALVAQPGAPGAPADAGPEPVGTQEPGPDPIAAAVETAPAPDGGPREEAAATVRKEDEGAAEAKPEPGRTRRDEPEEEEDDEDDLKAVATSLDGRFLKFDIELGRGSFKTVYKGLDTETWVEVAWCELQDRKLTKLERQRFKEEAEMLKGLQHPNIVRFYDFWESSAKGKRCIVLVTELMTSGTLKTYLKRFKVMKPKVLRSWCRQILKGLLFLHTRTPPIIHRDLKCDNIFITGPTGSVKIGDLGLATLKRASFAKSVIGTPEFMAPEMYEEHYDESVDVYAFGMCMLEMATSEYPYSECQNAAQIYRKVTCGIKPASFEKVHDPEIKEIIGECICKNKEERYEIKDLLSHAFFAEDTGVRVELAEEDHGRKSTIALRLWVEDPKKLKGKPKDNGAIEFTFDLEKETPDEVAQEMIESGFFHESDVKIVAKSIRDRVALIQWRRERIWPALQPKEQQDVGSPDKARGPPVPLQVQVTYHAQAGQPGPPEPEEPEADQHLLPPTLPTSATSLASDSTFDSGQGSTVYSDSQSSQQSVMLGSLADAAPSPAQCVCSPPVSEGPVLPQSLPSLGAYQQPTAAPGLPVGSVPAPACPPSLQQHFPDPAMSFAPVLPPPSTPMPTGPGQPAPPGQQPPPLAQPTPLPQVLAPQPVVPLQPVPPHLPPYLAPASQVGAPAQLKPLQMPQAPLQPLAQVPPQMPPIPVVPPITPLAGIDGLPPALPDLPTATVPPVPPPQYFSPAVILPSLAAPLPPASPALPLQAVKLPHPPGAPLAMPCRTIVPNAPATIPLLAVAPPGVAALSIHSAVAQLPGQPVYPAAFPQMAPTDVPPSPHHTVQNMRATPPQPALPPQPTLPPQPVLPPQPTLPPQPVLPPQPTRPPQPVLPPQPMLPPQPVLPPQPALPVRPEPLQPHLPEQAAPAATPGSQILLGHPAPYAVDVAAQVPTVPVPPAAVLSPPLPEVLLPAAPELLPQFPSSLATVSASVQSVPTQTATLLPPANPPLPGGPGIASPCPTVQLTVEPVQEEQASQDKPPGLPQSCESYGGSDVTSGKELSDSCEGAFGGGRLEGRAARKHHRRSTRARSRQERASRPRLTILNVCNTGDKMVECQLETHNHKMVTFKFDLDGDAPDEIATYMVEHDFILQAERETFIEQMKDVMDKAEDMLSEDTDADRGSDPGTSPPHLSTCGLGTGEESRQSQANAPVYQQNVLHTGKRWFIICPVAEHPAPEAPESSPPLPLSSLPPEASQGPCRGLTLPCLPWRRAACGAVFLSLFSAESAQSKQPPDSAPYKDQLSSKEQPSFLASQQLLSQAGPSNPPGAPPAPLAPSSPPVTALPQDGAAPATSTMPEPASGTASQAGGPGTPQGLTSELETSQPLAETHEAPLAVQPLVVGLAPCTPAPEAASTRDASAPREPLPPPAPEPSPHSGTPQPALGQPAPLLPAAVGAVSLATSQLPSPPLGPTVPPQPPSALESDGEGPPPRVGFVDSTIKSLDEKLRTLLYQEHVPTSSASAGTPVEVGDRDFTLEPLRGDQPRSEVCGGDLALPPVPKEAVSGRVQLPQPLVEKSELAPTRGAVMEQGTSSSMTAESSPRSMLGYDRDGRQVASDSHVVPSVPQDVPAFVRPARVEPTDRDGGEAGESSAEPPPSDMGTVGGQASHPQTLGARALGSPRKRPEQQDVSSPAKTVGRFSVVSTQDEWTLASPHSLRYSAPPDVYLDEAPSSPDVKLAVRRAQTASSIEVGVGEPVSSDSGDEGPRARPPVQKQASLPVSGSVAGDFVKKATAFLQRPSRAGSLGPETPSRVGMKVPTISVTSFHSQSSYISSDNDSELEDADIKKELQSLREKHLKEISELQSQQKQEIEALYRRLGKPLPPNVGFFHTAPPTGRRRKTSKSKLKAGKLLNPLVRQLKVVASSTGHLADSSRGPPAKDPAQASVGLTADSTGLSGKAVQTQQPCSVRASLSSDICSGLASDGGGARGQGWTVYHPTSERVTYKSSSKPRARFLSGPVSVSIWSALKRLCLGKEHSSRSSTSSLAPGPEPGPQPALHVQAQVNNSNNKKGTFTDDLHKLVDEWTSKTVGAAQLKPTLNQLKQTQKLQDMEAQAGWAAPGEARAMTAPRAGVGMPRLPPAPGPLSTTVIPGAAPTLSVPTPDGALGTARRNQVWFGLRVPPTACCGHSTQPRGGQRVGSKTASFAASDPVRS

[12] = biological target: T4, Tyrosine-protein kinase Tec (Homo sapiens) (UniProt P42680); settings: at 10 µM
T4 sequence (whole entry): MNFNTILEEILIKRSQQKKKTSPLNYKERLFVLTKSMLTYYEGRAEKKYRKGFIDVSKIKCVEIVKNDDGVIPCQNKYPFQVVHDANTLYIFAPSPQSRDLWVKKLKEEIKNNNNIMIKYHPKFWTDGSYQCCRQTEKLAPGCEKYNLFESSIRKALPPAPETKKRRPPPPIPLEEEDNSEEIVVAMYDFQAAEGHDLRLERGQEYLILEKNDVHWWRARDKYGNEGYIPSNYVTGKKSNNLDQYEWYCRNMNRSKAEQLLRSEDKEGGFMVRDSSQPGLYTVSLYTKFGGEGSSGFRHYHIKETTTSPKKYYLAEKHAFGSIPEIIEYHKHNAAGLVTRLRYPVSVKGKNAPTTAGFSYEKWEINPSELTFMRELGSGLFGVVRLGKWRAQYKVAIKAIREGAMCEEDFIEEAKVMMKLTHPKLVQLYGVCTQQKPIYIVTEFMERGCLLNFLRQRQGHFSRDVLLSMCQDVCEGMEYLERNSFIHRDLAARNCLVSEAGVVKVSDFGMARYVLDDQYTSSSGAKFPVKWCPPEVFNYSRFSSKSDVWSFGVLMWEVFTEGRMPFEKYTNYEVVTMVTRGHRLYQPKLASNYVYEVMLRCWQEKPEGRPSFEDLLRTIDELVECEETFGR

[13] = biological target: Serine/threonine-protein kinase VRK2 (Homo sapiens) (UniProt Q86Y07); settings: at 1 µM
[14] = biological target: T5, Testis-specific serine/threonine-protein kinase 2 (Homo sapiens) (UniProt Q96PF2); settings: at 10 µM
T5 sequence (whole entry): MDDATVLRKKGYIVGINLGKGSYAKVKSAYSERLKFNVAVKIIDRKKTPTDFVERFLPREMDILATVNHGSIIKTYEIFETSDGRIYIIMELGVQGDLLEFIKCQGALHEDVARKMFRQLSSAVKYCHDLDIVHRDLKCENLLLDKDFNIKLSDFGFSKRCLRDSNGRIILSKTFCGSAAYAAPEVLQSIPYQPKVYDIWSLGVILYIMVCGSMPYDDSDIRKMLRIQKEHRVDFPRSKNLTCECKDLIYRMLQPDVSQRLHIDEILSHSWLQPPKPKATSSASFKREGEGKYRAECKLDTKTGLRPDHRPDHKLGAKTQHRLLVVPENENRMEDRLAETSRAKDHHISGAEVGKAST

[15] = biological target: T4, Tyrosine-protein kinase Tec (Homo sapiens); settings: at 1 µM
[16] = biological target: High affinity nerve growth factor receptor (Homo sapiens) (UniProt P04629); settings: at 1 µM
High affinity nerve growth factor receptor (Homo sapiens), sequence (P04629 33-796 limits assumed): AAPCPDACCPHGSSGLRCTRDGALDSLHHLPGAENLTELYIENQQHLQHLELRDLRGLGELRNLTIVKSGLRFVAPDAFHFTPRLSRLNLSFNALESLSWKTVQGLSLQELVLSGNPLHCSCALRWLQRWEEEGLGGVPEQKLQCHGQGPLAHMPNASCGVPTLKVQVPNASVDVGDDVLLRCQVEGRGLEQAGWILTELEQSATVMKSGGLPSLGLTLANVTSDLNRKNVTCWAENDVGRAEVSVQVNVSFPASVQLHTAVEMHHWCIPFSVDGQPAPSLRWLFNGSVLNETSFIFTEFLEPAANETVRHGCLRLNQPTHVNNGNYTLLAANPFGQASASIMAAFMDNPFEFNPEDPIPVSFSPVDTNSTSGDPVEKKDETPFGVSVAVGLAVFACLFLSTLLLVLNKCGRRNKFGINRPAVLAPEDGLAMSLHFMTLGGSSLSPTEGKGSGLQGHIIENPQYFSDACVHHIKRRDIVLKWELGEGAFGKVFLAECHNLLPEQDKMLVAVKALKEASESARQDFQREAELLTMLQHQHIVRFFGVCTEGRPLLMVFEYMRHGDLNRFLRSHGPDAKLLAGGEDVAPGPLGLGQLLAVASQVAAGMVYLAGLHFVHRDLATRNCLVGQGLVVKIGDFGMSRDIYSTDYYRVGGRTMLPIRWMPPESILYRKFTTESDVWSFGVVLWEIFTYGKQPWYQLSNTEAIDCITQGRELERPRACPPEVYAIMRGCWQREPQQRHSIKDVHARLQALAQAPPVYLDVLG

[17] = biological target: T2, Tyrosine-protein kinase TXK (Homo sapiens); settings: at 1 µM
[18] = biological target: T6, Serine/threonine-protein kinase ULK2 (Homo sapiens) (UniProt Q8IYT8); settings: at 1 µM
T6 sequence (whole entry): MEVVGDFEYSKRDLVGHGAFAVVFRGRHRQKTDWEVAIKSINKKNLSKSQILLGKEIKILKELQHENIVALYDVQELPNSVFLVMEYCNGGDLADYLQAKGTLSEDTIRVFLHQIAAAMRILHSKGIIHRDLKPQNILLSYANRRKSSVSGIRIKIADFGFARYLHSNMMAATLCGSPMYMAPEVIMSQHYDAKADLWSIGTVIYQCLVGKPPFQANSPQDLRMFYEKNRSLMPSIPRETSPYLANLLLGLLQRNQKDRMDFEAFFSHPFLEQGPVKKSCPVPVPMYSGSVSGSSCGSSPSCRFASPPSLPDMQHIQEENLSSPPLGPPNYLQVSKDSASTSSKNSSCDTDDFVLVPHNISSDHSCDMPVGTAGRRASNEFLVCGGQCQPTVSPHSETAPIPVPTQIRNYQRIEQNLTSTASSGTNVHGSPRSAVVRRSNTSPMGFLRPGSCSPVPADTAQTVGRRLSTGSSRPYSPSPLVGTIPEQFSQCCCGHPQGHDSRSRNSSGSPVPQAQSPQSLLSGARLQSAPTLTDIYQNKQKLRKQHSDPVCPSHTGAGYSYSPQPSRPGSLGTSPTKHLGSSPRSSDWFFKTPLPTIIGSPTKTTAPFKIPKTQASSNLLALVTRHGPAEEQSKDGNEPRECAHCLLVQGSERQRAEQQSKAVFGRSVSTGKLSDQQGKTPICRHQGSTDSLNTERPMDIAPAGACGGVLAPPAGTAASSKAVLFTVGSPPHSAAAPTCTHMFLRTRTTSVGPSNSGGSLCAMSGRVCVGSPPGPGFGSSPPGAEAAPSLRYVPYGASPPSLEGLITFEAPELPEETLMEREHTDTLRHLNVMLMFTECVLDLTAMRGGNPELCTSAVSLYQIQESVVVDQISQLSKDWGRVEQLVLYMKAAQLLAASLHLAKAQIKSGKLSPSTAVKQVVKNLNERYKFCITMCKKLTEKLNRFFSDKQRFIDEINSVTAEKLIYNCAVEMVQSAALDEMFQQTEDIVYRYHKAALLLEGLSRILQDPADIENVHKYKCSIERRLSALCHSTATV

[19] = biological target: T6, Serine/threonine-protein kinase ULK2 (Homo sapiens); settings: at 10 µM
[20] = biological target: High affinity nerve growth factor receptor (Homo sapiens) (UniProt P04629); settings: at 10 µM

SMILES	residual activity [1]	residual activity [2]	residual activity [3]	residual activity [4]	residual activity [5]	residual activity [6]	residual activity [7]	residual activity [8]	residual activity [9]	residual activity [10]	residual activity [11]	residual activity [12]	residual activity [13]	residual activity [14]	residual activity [15]	residual activity [16]	residual activity [17]	residual activity [18]	residual activity [19]	residual activity [20]
NCCNc1ncc(C(N)=O)c(Nc2cccc(C(F)(F)F)c2)n1	56%	10%	100%	49%	47%	29%	61%	82%	24%	43%	111% (inactive)									
CC(C)N(CCC(=O)c1ccc2ccccc2c1)Cc1ccccc1	81%	78%					42%		86%	86%		73%	100% (inactive)							
O=c1cc(N2CCOCC2)oc2c1ccc1ccccc12	101%	82%	81%	97%		102%	85%	106%	94%	90%	110% (inactive)	96%	105% (inactive)	78%	93%	106%	90%	102%	88%	
c1ccc(-c2cnc(Nc3ccc(OCCN4CCCC4)cc3)s2)cc1	100%	78%	114%	60%	45%	3%	60%				123% (inactive)			74%		24%		59%	16%	3%
CC(C)c1nn(-c2c(Cl)cccc2Cl)c2nc(Cc3ccc(OCCO)cc3)[nH]c(=O)c12	91%	94%		86%		79%	99%	84%	45%	96%	108% (inactive)	85%	100% (inactive)	79%	90%	87%	96%	81%	49%	74%
CCCCc1c(-c2ccc(O)cc2)[nH]c2nccnc12	58%	59%			67%	45%		73%	31%					85%		61%		87%	93%	12%
CC(C)(C)c1nc2c3ccc(F)cc3c3c(=O)[nH]ccc3c2[nH]1	42%	60%	78%	64%	71%	-2%	57%	56%	13%							3%	63%	26%	25%	6%
COc1ccc(Cl)cc1NC(=O)Nc1cc(C)nc2ccccc12	95%	87%					60%		96%	94%		55%	98% (inactive)	88%	93%	100%			85%	60%
Nc1ncnc2c1c(-c1ccc(Oc3ccccc3)cc1)cn2C1CCCC1	94%	86%	12%	3%	44%	-9%	1%		45%	72%	103% (inactive)		85% (inactive)	93%		26%	18%	98%		-1%
CCCC(=O)Oc1ccc2[nH]c(C(=O)c3cc4ccccc4[nH]3)cc2c1	93%	82%	78%	49%		13%	82%	105%	85%	84%		94%	105% (inactive)	96%	85%	87%	102%	103%	97%	87%
Cn1sc(=O)n(Cc2ccccc2)c1=O	63%	80%					88%	92%	92%	90%	96% (inactive)	75%	98% (inactive)	84%	97%	81%	83%	90%	93%	68%
COc1cc2nccc(Oc3ccc(NC(=S)NC(=O)c4ccccc4C)cc3)c2cc1OC	93%	76%	33%	13%	54%	25%	37%	99%	76%	90%	76% (inactive)	36%	93% (inactive)	81%	79%	44%	88%	101%	93%	-1%
O=C(CCCc1ccc(-c2ccccc2F)cc1)Nc1ccc(O)cc1	103%	99%	83%	96%	93%	100%	89%	101%	95%	96%	104% (inactive)	79%	102% (inactive)		93%	102%	99%	112%	98%	54%
